# Compound activity from PubChem BioAssay.
# Vaccinia mCherry: qHTS for Stage-Specific Inhibitors of Vaccinia Orthopoxvirus: mCherry Reporter Primary qHTS | Vaccinia virus mCherry reporter infection, fluorescence | Potency, µM (doses to about 36.5 µM), for inactives: at the top dose activity change, negative = inhibition, most hits filed as inhibitors | 310,000 compounds, 0.63% hits | AID 720579, 2013; calls by dose curve; tested in A549 cells; also: potency is read from the fitted curve at half-maximal effect; % is scaled to controls: 0 for no effect and ±100 for the full control effect; nearly all actives have a fitted effect of over 35% in size
# CHX counter: Cycloheximide Counterscreen for Small Molecule Inhibitors of Shiga Toxin. max response, %. cell reporter, cycloheximide protein synthesis inhibition counterscreen. AID 2314, 2010. 300,000 compounds, 12% hits; in the data active = max response mostly above about 13%, no sharp cut-off; inactive = mostly below about 14%; also: read at 38.3 µM for the half of the compounds with a filed dose; 0% is about no effect
# Vaccinia Venus: qHTS for Stage-Specific Inhibitors of Vaccinia Orthopoxvirus: Venus Reporter Primary qHTS. Vaccinia virus Venus reporter expression, fluorescence. Potency, µM (highest dose often 36.5 µM), without a hit: top-dose activity change, negative = inhibition, actives largely listed as inhibitors. 330,000 compounds, 0.46% hits; calls by dose curve; tested in A549 cells; also: potency is read from the fitted curve at half-maximal effect; % is scaled to controls: 0 for no effect and ±100 for the full control effect; nearly all actives have a fitted effect of over 30% in size
# LASV entry inh: qHTS for Inhibitors of binding or entry into cells for Lassa Virus | Lassa virus pseudotype entry inhibition, cell reporter | Potency, µM (highest dose often 37.9 µM), for the others: at the highest dose activity change, negative = inhibition, most hits filed as inhibitors | 300,000 compounds, 1.2% hits; calls by dose curve; tested in HEK293 cells; also: potency is read from the fitted curve at half-maximal effect; % is scaled to controls: 0 for no effect and ±100 for the full control effect; nearly all actives have a fitted effect of over 50% in size
# Shiga inhibitor: A qHTS for Small Molecule Inhibitors of Shiga Toxin | Vero cells, Shiga toxin protein synthesis inhibition reporter | inhibition, % at 38.7 µM | 290,000 compounds, 9.2% hits; in the data active = inhibition mostly above about 28%, no sharp cut-off; inactive = mostly below about 43%; also: 0% is about no effect
# MARV entry inh: qHTS for inhibitors of binding or entry into cells for Marburg Virus. 300,000 compounds, 1.8% hits. Marburg virus pseudotyped entry inhibition, cell reporter. AID 540276, 2011. Potency, µM (doses to about 37.8 µM), for inactives: at the highest dose activity change, negative = inhibition, usual class: inhibitors; calls by dose curve; tested in HEK293 cells; also: potency is read from the fitted curve at half-maximal effect; % is scaled to controls: 0 for no effect and ±100 for the full control effect
# * = called active by the depositor; i = inactive; ? = inconclusive; nt = no result given; [ ] = dose if it differs, or a comment. Only a selection was taken, and hits are over-represented in it overall.
SMILES,Vaccinia mCherry,CHX counter,Vaccinia Venus,LASV entry inh,Shiga inhibitor,MARV entry inh
CC(=O)Oc1ccc(C(=C2CCCCC2)c2ccc(OC(C)=O)cc2)cc1,nt,-4,nt,nt,-5,nt
CCCCc1nc2cc(C(=O)NC(C)c3cnn(C)c3)ccc2o1 (stereo not drawn),nt,34*,nt,nt,66*,nt
COc1ccc(-c2ccc(-c3nc4c(c(=O)[nH]c(=O)n4Cc4ccccc4)n3C)o2)c([N+](=O)[O-])c1,-7%,-2,4%,-2%,-6,-2%
O=C(Nc1ccccc1)c1ccc(NCC2CCCO2)c([N+](=O)[O-])c1 (stereo not drawn),10%,68*,-7%,22%,100*,3%
O=C(NCCc1c[nH]c2ccccc12)C(=O)NCC(c1cccnc1)N1CCN(c2ccccc2)CC1 (stereo not drawn),16µM*,-4,?,?,33,-55%
CCCCOc1ccc(CCN)cc1Cl,-17%,34*,-6%,6%,20,?
CCOc1ccc(Cn2c(-c3ccc(OCC)c(OC)c3)nc3ccccc32)cc1OC,i,nt,-10%,-6%[46.1 µM],nt,?
N#Cc1c(NC(=O)c2nc3ncccn3n2)sc2c1CCCCC2,nt,30*,-1%,-30%,58*,?
N#CCc1ccc(NC(=O)Nc2cccc3ccccc23)cc1,nt,16*,nt,nt,22,nt
CCOC(=O)C1=C(C)NC(=O)N[C@H]1c1ccc2c(c1)OCO2,nt,nt,nt,nt,nt,7%[46.1 µM]
COc1ccc(COC(=O)N/N=C2/C[C@@H](O)[C@@H](O)[C@@H]3[C@@H]4C(=O)N(Cc5ccc6c(c5)OCO6)C(=O)[C@H]4CC[C@@H]23)cc1,nt,nt,nt,nt,nt,4%[14.2 µM]
COc1cc(OC)cc(C(=O)Nc2ccc(C(=O)NCC3CCCO3)cc2)c1 (stereo not drawn),i,-1,-18%,0%,-10,-3%
Cc1cccc(S(=O)(=O)N2CCCc3ccccc32)c1,nt,11,nt,nt,-7,nt
CCC(OC(=O)C(NC(=O)c1ccccc1)c1ccccc1)C(=O)Nc1cc(C)on1 (stereo not drawn),3%,-2,3%,-6%,26,-1%
CCOc1ccc2nc(N3CCC(C(=O)Nc4c(C)cccc4C)CC3)sc2c1,-30%,nt,?,nt,nt,?
COc1ccc(C(=O)N[C@H](C(=O)NCc2ccc(C)cc2)C(C)C)cc1,i,11,2%,?,11,3%[46.1 µM]
CC(NC(=O)c1ccc2nc[nH]c2c1)c1ccccc1 (stereo not drawn),i,-2,-8%,1%,-9,?
COc1cccc(Cc2nc3ccccc3nc2SCC(=O)Nc2cccc(C)c2)c1,-19%,nt,-9%,-4%[46.1 µM],nt,nt
Cc1nc2c(c(C)nn2C(C)(C)C)c(C)c1CCC(=O)Nc1ccc(Br)cc1Br,-17%,nt,-3%,?,nt,-2%[46.1 µM]
Nc1nn2cc(-c3ccccc3)nc2c2ccccc12,-3%,30*,-19%,?,70*,-19%
COc1cc(SC)ccc1C(=O)Nc1ccc2c(c1)OCCO2,-26%,34*,-14%,12µM*,64,?
CC1=C[C@@H](C)OC2(C1)C(=O)N(Cc1ccc(Br)cc1)c1cccc(Br)c12 (stereo partly drawn),nt,nt,nt,?,nt,4%[14.2 µM]
Cc1csc2ncc(C(=O)NCCc3ccccc3)c(=O)n12,-15%,45*,-15%,nt,48*,nt
Cc1ccccc1C(=O)NNS(=O)(=O)c1ccc(F)cc1,-10%,nt,-11%,nt,nt,nt
COc1cc(C2C=C(Nc3ccccc3)C(=O)N2c2ccccc2)ccc1O (stereo not drawn),-8%,37*,-24%,?,57*,11%
SMILES,Vaccinia mCherry,CHX counter,Vaccinia Venus,LASV entry inh,Shiga inhibitor,MARV entry inh
COc1ccccc1N(CC(=O)Nc1ccc2c(c1)OCCO2)S(=O)(=O)c1ccc(C)cc1,-17%,32*,-19%,?,47*,?
COc1ccc(CNC(=S)N/N=C(\C)c2ccc(OC)cc2)cc1,-21%,15,-18%,?,64*,-1%[46.1 µM]
COc1cc(Cl)c(C)cc1Nc1c2c(nc3ccccc13)CCC2,?,nt,-28%,?,nt,?
O=C1CN(C(=O)OCc2ccccc2)c2ccccc2N1,-10%,26*,-8%,17%,69,11%
Cc1[nH]c(C)c(S(=O)(=O)NCCc2ccccc2)c1C(=O)N1CCCCC1,i,10,-5%,26%[46.1 µM],-8,1%[46.1 µM]
Cc1c(C=O)c2cc(OCc3ccccc3)ccc2n1C,-10%,39*,-15%,15%[46.1 µM],70*,?
CC(C)c1nc(C(=O)N2CCOc3ccc(CN4CCN(c5ccccn5)CC4)cc3C2)cs1,-3%,nt,-26%,nt,nt,nt
CC(C)OC(=O)CSc1nnc(C2CCCCC2)n1N,nt,6,nt,nt,20,nt
COC(=O)C[C@H]1CC[C@H](NC(=O)Nc2ccccc2F)[C@@H](CO)O1,-6%,nt,-8%,nt,nt,nt
Oc1ccc(-c2csc(-c3cccnc3)n2)cc1O,?,54*,-14%,?,61*,?
O=C1NC(=O)C2(Cc3ccccc3N3CCCC32)C(=O)N1c1ccc(Cl)cc1 (stereo not drawn),nt,-3,nt,1%,-9,?
O=C(Nc1ccc(C(=O)NCc2ccc(F)cc2)cc1)C1=CSCCO1,-8%,38*,-11%,-18%[46.1 µM],102*,-24%[46.1 µM]
CC(C)(C)OC(=O)NNC(=O)c1ccc(Cl)cc1,nt,13*,-21%,1%,26,-3%
CC(=O)Oc1ccc(C(=O)NCCc2ccccc2)cc1,-2%,15*,-13%,7.1µM*,36,?
CC(=Nc1ccccc1)C1=C(O)CSC1=O,-11%,32*,5%,3%,49,7%
COCCN1CCn2c(nc3cc(NC(=O)c4cccs4)ccc32)C1,i,23,-8%,?,47,13%
C[C@@H]1C=C[C@](Cc2ccccc2)(C(=O)NCC2CC2)N1C(=O)c1ccccc1,-28%,70*,-13%,?,173*,17%
Cc1cccc(-n2c(C)cc(/C=C3/C(=N)N4C(c5ccccc5)=CSC4=NC3=O)c2C)c1,-11%,0,-4%,5%,-8,15%
O=C(COC(=O)/C=C/c1ccccc1)NCC1CCCO1 (stereo not drawn),-12%,21,12%,-6%,18,12%
O=C(N/N=C/c1cn(-c2ccccc2)nc1-c1cc2ccccc2o1)c1c[nH]c2ccccc12,-16%,45*,-23%,?,133*,?
O=C(NCc1cccs1)c1cc2ccccc2o1,i,21,-24%,-9%,45,7%
O=C(Nc1cccnc1)c1cnc2ccccc2n1,nt,13*,-6%,?,70*,?
Cc1ccc(OCCCCNC(C)c2ccccc2)c(C)c1 (stereo not drawn),-16%,-5,-16%,?,nt,11µM*
Cc1cc2cc(CCNC(=O)C(=O)c3c[nH]c4ccccc34)c(=O)[nH]c2cc1C,-5%,-2,-22%,13µM*,-2,?
O=C(COC(=O)c1cccnc1Cl)Nc1ccc2c(c1)OCCO2,i,49*,-10%,21%[46.1 µM],115*,7%[46.1 µM]
